Records with an inconclusive call do not appear. Activity calls are given as the source filed them. Rule for the calls: active = hit-call score of the fitted dose curve at least 0.9, where 1 is the maximum; inconclusive = response in the unintended direction; inactive = score below 0.9.

In this test the target is Peroxisome proliferator-activated receptor gamma (Homo sapiens) (UniProt P37231). As to the kind of experiment: OT_PPARg_PPARgSRC1_0480: Odyssey Thera (OT) 8-hour Protein-Complementation Assay for Peroxisome Proliferator-activated Receptor Gamma / SRC-1 Co-activator (AID 2283387).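 Note: nuclear to cytoplasmic split Venus YFP fluorescence ratio reporting PPARg SRC-1 interaction.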 Here is the method: OT_PPARg_PPARgSRC1_0480 is a cell-based assay that uses HEK293T, a human kidney cell line, with measurements taken at 8 hours after chemical dosing in a 384-well plate.OT_PPARg_PPARgSRC1_0480 is one of one assay component(s) measured or calculated from the OT_PPARg_PPARgSRC1_0480 assay. It is designed to make measurements of protein fragment complementation, a form of binding reporter, as detected with fluorescence intensity signals by Protein-fragment Complementation technology.Data from the assay component OT_PPARg_PPARgSRC1_0480 was analyzed into 1 assay endpoint. This assay endpoint, OT_PPARg_PPARgSRC1_0480, was analyzed in the positive analysis fitting direction relative to DMSO as the negative control and baseline of activity. Using a type of binding reporter, measures of receptor for gain-of-signal activity can be used to understand the binding at the pathway-level as they relate to the gene PPARG. Furthermore, this assay endpoint can be referred to as a primary readout, because the performed assay has only produced 1 assay endpoint. To generalize the intended target to other relatable targets, this assay endpoint is annotated to the nuclear receptor intended target family, where the subfamily is non-steroidal.
Peroxisome proliferator-activated receptor gamma (Homo sapiens), sequence (P37231 whole entry, looked up, the tested form may be a part): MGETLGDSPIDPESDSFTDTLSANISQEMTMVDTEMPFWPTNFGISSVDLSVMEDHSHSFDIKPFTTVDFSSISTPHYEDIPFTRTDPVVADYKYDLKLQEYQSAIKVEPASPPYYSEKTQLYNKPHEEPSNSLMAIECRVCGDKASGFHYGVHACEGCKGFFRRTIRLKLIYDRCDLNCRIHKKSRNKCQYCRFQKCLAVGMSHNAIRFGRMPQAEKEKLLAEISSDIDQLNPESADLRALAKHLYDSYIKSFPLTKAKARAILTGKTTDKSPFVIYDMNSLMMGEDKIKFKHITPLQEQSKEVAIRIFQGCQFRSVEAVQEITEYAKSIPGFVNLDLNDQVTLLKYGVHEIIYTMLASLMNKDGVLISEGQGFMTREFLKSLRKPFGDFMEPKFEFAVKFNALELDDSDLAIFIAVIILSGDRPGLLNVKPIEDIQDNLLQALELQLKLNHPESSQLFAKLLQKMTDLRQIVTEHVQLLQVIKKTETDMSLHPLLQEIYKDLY
The OT PPARg/SRC-1 assay assessed receptor-chemical interactions using a rapidly maturing, intensely fluorescent mutant of YFP known as Venus, rationally dissected into two separate fragments. The fragments were obtained as follows: first, fragments coding for YFP1 and YFP2 (corresponding to amino acid residues 1-158 and 159-239 of the full length YFP, respectively) were generated by oligonucleotide synthesis (Blue Heron Biotechnology), and then PCR mutagenesis was used to generate the mutant fragments IFP1 and IFP2. Fusion constructs were transfected into HEK293T cells with a (Gly4Ser)2 linker between the PPARg/SRC-1 and YFP fragment genes to facilitate complementation when interacting proteins bring fragments into close proximity. The construct is transiently transfected in HEK293T cells 48 hours prior to treatment with test compounds. Cells are seeded into optical quality 384-well poly-D-lysine coated plates in MEM alpha medium (Invitrogen) supplemented with 10 percent FBS (Gemini Bio-Products) 1 percent penicillin and 1 percent streptomycin, and grown in 37C incubator equilibrated to 5 percent CO2. Cells are allowed to adhere for 24 hours prior to treatment with compounds of interest or controls for 8 hours. Cells are fixed in 4 percent formaldehyde and stained with Draq5 (BioStatus) to identify cells and subcellular compartment boundaries prior to signal detection. 8 Images per well were acquired on an Evotec Opera at 2 wavelengths (488 and 635nm), and the ratio of fluorescence in the nucleus relative to fluorescence in the cytoplasm (N/C Ratio) in the 488nm channel was calculated for a minimum of 350 cells per image.
As to `Nc1ccc(Oc2ccc(N)cc2)cc1`, the molecule was classed as inactive.

For the molecule `CCCCOC(=O)c1ccccc1C(=O)OCc1ccccc1`, the outcome was inactive.

For the molecule `CNC(=O)Oc1cccc2c1OC(C)(C)C2`, the outcome was inactive.

`CC(C)N(Cc1ccccc1)C(=O)C(C)(C)C`: the molecule was called inactive.

As for `Cn1cc(-c2ccccc2)c(=O)c(-c2cccc(C(F)(F)F)c2)c1`, the molecule was called inactive.

For `C=CCc1ccc2c(c1)OCO2`, the result was inactive.

On to `CCNS(=O)(=O)C(F)(F)C(F)(F)C(F)(F)C(F)(F)C(F)(F)C(F)(F)C(F)(F)C(F)(F)F`, for which the outcome was inactive.

Take `Clc1ccc(C(c2ccc(Cl)cc2)C(Cl)Cl)cc1`: the outcome was inactive.

As to `COP(=S)(OC)SCN1C(=O)c2ccccc2C1=O`, the result was inactive.

Regarding `CCOc1cccc(C2(N3CCN(c4ccccc4)CC3)CCC(C)CC2)c1` (stereo not given), the outcome was inactive.

`CN(C)c1ccc(C(=O)c2ccc(N(C)C)cc2)cc1`: the call was inactive.

For `Nc1ccc(N=Nc2ccccc2)cc1`, the call was inactive.

Turning to `Nc1cc(Cl)cc(C(=O)O)c1Cl`, the result was inactive.

Consider `O=P(OCCCl)(OCCCl)OCCCl`, for which the molecule was classed as inactive.

Consider `CN(C)C(=O)Nc1ccc(Cl)cc1`, for which the outcome was inactive.

Consider `N#CC(Br)(Br)C(N)=O`, for which the outcome was inactive.

For the molecule `Nc1ccc(Cc2ccc(N)cc2)cc1`, the molecule was classed as inactive.

On to `Cc1ccc(N=C=O)cc1N=C=O`, for which the molecule was classed as inactive.

With `OCCCBr`, the outcome was inactive.

For `CC(C)COC(=O)c1ccccc1C(=O)OCC(C)C`, the molecule was called inactive.

With `Clc1ccccc1Cl`, the molecule was called inactive.

Consider `CCC12COCN1COC2`, for which the call was inactive.

As to `ClC1=C(Cl)[C@]2(Cl)[C@H]3[C@H]([C@@H]4C=C[C@H]3C4)[C@@]1(Cl)C2(Cl)Cl`, the outcome was inactive.

As to `Nc1ccc([N+](=O)[O-])cc1`, the call was inactive.

`Cc1ccc(N)cc1`: the molecule was called inactive.

For `CCN(CC)CCO`, the call was inactive.

On to `CC(C)(C)OOC(=O)c1ccccc1`, for which the call was inactive.

Take `C[N+](C)(C)CC1CO1` (stereo not given): the outcome was inactive.

Consider `CCN(CC)N=O`, for which the call was inactive.

`OCCCl`: the outcome was inactive.

Consider `CCCCC(CC)COC(=O)c1ccc(C(=O)OCC(CC)CCCC)c(C(=O)OCC(CC)CCCC)c1` (stereo not given), for which the molecule was called inactive.

On to `Clc1ccc(C(c2ccc(Cl)cc2)C(Cl)(Cl)Cl)cc1`, for which the molecule was called inactive.

In the case of `CN(C)[C@@H]1C(=O)C(C(N)=O)=C(O)[C@@]2(O)C(=O)C3=C(O)c4c(O)cccc4[C@@](C)(O)[C@H]3C[C@@H]12`, the molecule was called inactive.

Consider `CC(C)(OOC(C)(C)c1ccccc1)c1ccccc1`, for which the outcome was inactive.

For the molecule `Cc1ccc([N+](=O)[O-])cc1`, the molecule was called inactive.

As to `O=C(Oc1ccc(Br)cc1)N1CCN2CCC1CC2`, the outcome was inactive.

As to `CCOC(=O)[C@]1(c2ccccc2)Oc2ccccc2[C@@H]1N`, the outcome was inactive.

With `CCCCCCCCOC(=O)c1ccc(C(=O)OCCCCCCCC)c(C(=O)OCCCCCCCC)c1`, the molecule was classed as inactive.

As for `CO[C@@H]1[C@H](OC(=O)NC(=O)CCl)CC[C@]2(CO2)[C@H]1[C@@]1(C)O[C@@H]1CC=C(C)C`, the outcome was inactive.

Regarding `CCCCCCCCCCCCCN1CC(C)OC(C)C1` (stereo not given), the molecule was classed as inactive.

(Values after PubChem BioAssay (EPA / NIEHS).)
